D2 PAM-1 = Beta-Arrestin HTS for Positive Allosteric Modulators of the Human D2 Dopamine Receptor: Potentiators; potentiation, % (no concentration beside the values); DiscoveRx D2 beta-arrestin cells, luminescence, 90 min; 100% = 57 uM dopamine signal; AID 624464, 2012; actives 0.23% (n = 360,000); D(2) dopamine receptor (Homo sapiens), P14416; in the data active = potentiation above about 50%; inconclusive = mostly about 30% to 49%
Target sequence (P14416 whole entry, looked up): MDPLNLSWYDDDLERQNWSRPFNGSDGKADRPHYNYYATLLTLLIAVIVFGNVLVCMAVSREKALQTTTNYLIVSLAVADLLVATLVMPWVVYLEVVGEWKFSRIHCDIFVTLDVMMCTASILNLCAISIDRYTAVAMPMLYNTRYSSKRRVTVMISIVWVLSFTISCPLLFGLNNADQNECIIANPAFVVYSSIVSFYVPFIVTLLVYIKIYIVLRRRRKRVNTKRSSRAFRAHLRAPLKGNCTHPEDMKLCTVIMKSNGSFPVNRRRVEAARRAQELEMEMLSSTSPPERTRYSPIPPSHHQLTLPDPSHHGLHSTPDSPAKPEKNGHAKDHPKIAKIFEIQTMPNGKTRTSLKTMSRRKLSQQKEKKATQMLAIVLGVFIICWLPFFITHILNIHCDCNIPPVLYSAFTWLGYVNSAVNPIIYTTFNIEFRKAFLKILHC
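PathHunter D2 cells, attached overnight at 37 deg C, received compound in DMSO plus dopamine at EC20 (50 nM final) for 90 min at 37 deg C. Beta-arrestin recruitment was read as luminescence after 1 h with detection reagent at ambient temperature.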
D2 antagonist = HTS Assay for Allosteric Antagonists of the Human D2 Dopamine Receptor: Primary Screen for Antagonists | D(2) dopamine receptor (Homo sapiens), P14416 | HEK293 TREx D2 cells, calcium flux, dopamine EC80 | inhibition, % at 10 µM | actives 2% (n = 340,000); in the data active = inhibition above about 30%; inactive = below that, where a call was filed; also: 0% is about no effect
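Read-out: kinetic calcium fluorescence (1 cycle/s) in inducible HEK293 T-REx D2 cells after an EC80 dopamine addition that followed 180 s compound preincubation. Loss of the dopamine response indicates antagonism.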
D2 PAM-2 = HTS Assay for Positive Allosteric Modulators of the Human D2 Dopamine Receptor: Primary Screen for Potentiators; D(2) dopamine receptor (Homo sapiens), P14416; HEK293 T-REx D2, calcium flux, EC20 dopamine potentiation; potentiation, % at 10 µM; actives 0.34% (n = 340,000); AID 485347, 2010;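 active = potentiation over 3 SD above the plate norm, cut at about 30% in these data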; also: 0% is about no effect
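Potentiation of an EC20 dopamine calcium response measured kinetically over 180 s, after a preceding 180 s compound-only read flagging agonists. Cells: inducible Hek293 Trex D2 line, 4000/well, cultured overnight at 30 C before dye loading.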
D2 ag-1 = Beta-Arrestin HTS for Positive Allosteric Modulators of the Human D2 Dopamine Receptor: Agonists | actives 0.084% (n = 360,000) | AID 624465, 2012 | DiscoveRx PathHunter D2 beta-arrestin, luminescence, 90 min; 100% = 57 uM dopamine signal | activation, % (test concentration not listed); in the data active = activation above about 40%; inconclusive = between about 15% and that limit
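Agonist mode: compounds alone added to overnight-plated D2 PathHunter cells for 90 min at 37 C, with 57 uM final dopamine (EC100) defining full response. Beta-arrestin recruitment detected by chemiluminescent reagent, read after 1 h at ambient temperature.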
D2 ag-2 = HTS Assay for Allosteric Agonists of the Human D2 Dopamine Receptor: Primary Screen for Agonists; AID 485358, 2010; D(2) dopamine receptor (Homo sapiens), P14416; actives 0.53% (n = 340,000); activation, % at 2 µM; HEK293 T-REx D2 cells, calcium flux agonist mode;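 active = activation over 3 SD above normal in the single-dose calcium agonist read, cut at about 30% in these data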; also: 0% is about no effect
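Calcium-flux readout, 1 cycle/sec over 180 s following compound pin transfer, in inducible HEK293 Trex D2 cells (force-coupled); dopamine controls included. Positive calcium responses during this window marked compounds as potential agonists.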
D3 ag = qHTS of D3 Dopamine Receptor Agonist: D3 Dopamine Receptor B-arrestin Agonist Confirmatory Assay | actives 4% (n = 2,300) | DiscoveRx D3 beta-arrestin cells, luminescence, 90 min | Potency, µM (titrated, usually from 76.9 µM), for inactives: at the top dose activation, actives largely listed as activators | shares compounds with D2 ag-2 | AID 720506, 2013;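 also: potency is read from the fitted curve at half-maximal effect; 100% = dopamine control response; nearly all actives have a fitted effect of over 70% in size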
D2 ag-3 = qHTS of D3 Dopamine Receptor Agonist: D2 Dopamine Receptor B-arrestin Agonist Counterscreen | actives 5.9% (n = 2,300) | shares compounds with D2 ag-2 | DiscoveRx PathHunter D2 beta-arrestin, luminescence, 90 min; response scale: percent relative to full dopamine signal | Potency, µM (top dose mostly 76.9 µM), inactives show at the highest dose activation, hits mostly activators; also: potency is read from the fitted curve at half-maximal effect; % of control where 0% means no effect; nearly all actives have a fitted effect of over 70% in size
An asterisk follows results filed as active; ? = inconclusive; . = not tested or not shown. Rows were chosen to be rich in hits. Some 2.4% of all compounds tested hit in one or more screens of this group. Unless noted, calls follow the shape of the dose curve; as a rule, active = well fitted activation curve with a large enough effect; inconclusive = small, poorly fitted or top-dose-only effect; inactive = flat fitted curve, though single readings scatter.

SMILES	D2 PAM-1	D2 antagonist	D2 PAM-2	D2 ag-1	D2 ag-2	D3 ag	D2 ag-3
Cc1cc(C)nc(-n2ncc3c2CC(c2ccccc2)CC3=O)n1 (stereo unspecified)	-2.6	-8.5	-20.7	1.6	48.4*	-2.1%	-2.2%
O=c1[nH]c(C2CCCN(S(=O)(=O)c3ccc(F)cc3)C2)nc2c1nnn2Cc1ccc(F)cc1 (stereo unspecified)	-3.5	67.8*	-5.3	-0.2	0.8	3.5%	-3.0%
COc1ccccc1NC(=O)CN1CCN(c2ccccc2)CC1	-6.3	39.1*	-29.1	5.1	49.2*	-3.0%	8.8%
Fc1cccc(NCc2ccccc2-c2nnc(-c3ccccc3Cl)o2)c1	.	.	-6.7	.	-0.7	.	.
Cc1ccc(CNC(=O)c2cnc3c(-c4ccccc4)c(C)nn3c2C)o1	.	.	-7.5	.	2.4	.	.
COc1ccccc1N1CCN(CC(=O)Nc2ccc(CN3CCCCC3)cc2)CC1	-8.8	39.1*	-23.9	11.8	31.2*	-7.3%	12.7%
COc1ccc(OC)c(-c2csc(-c3c(N)c(C(=O)c4ccc(Cl)cc4)n4ccccc34)n2)c1	.	.	-2.4	.	.	.	.
Cc1c(OCC(=O)N[C@@H](Cc2ccccc2)C(=O)O)ccc2c3c(c(=O)oc12)CCC3	4.2	10.1	4.0	2.8	-1.2	.	.
CCOc1cc(CNC(=O)c2ccc(Cn3c(=O)c4cccn4c4cccnc43)cc2)ccc1OC	.	.	1.9	.	-0.5	.	.
CCCCCN1C(=O)/C(=C/c2c(N3CCc4ccccc4C3)nc3ccccn3c2=O)SC1=S	-7.6	.	.	-3.7	.	.	.
CCN(C(=O)Cn1ncc2c(=O)oc3ccc(C)cc3c21)c1cc(OC)ccc1OC	.	.	8.0	.	-1.0	.	.
CC1CCC/C(=N/Nc2nc3ccccc3s2)C1 (stereo unspecified)	-7.6	-2.6	4.7	-11.8	-0.9	.	.
COc1ccc(CC2(CO)CCN(Cc3cc4ccccc4o3)CC2)cc1	17.8	.	.	62.2*	.	?	11.2µM*
NC(=NC(=O)c1ccc(Cl)cc1)N1N=CCC1c1ccccc1 (stereo unspecified)	1.6	22.9	-5.6	-3.6	49.7*	-2.3%	4.6%
CCNc1nc(C#N)nc2c1ncn2-c1cc(F)cc(F)c1	.	12.0	7.3	.	-0.4	-5.1%	-0.7%
CCc1cccc(-n2nnc(S(=O)(=O)c3ccc(OC)cc3)c2C)c1	.	.	0.4	.	0.3	.	.
COc1ccc(C2=CC(c3ccc(F)cc3)n3ncc(C(=O)Nc4ccc(C)cc4)c3N2)cc1 (stereo unspecified)	.	.	-2.0	.	3.8	.	.
CCN(CC)c1ccc2cc(C(N)=O)c(=N)oc2c1	1.5	-10.4	1.6	-2.4	44.3*	-6.2%	2.1%
CCCCN(CC)C(=O)CCCn1c(=O)c2cccn2c2ccccc21	.	.	4.3	.	0.3	.	.
CSc1nc2sc3c(c2c(=O)n1Cc1ccccc1)CCC(C(C)(C)C)C3 (stereo unspecified)	.	.	-14.5	.	0.9	.	.
CCOC(=O)N1CCC(N2CCN(Cc3ccc(F)c(F)c3)C(CCO)C2)CC1 (stereo unspecified)	-6.5	14.7	-12.8	4.9	39.8*	2.7%	15.3%
COc1cccc(C(C)NC(=O)Nc2ccccc2Cl)c1 (stereo unspecified)	-2.9	-19.6	13.3	3.2	-1.0	-5.2%	-1.7%
OCC1(Cc2cccc(C(F)(F)F)c2)CCN(Cc2cc3ccccc3o2)CC1	12.1	21.9	-17.3	51.1*	49.0*	?	39.8µM*
COc1ccc([N+](=O)[O-])cc1NC(=O)CCCOc1ccccc1	-19.0	2.3	-34.9	-3.3	0.0	.	.
CCOc1ncccc1C(=O)N1CCN(Cc2ccc3c(c2)OCO3)CC1	-12.3	74.8*	-21.8	59.8*	79.9*	?	2.82µM*
SMILES	D2 PAM-1	D2 antagonist	D2 PAM-2	D2 ag-1	D2 ag-2	D3 ag	D2 ag-3
COc1cccc(/C=N/Nc2ccc(S(=O)(=O)O)cc2)c1O	7.9	.	.	-0.2	.	.	.
c1ccc(CCCN2CCN(c3ccccn3)CC2)cc1	0.4	75.5*	-19.2	1.1	75.9*	?	?
CCOc1ccc(/C(C)=N/NC(=O)c2nnn(-c3nonc3N)c2-c2cccs2)cc1	-0.5	2.1	6.1	-3.4	9.8	-5.3%	2.2%
CCN(CC(=O)Nc1ccccc1C(F)(F)F)C(=O)c1ccccc1Sc1ccccc1C#N	3.5	3.5	-6.6	-1.5	0.3	-3.9%	-5.0%
O=C(Nc1ccc2nc(SCC(=O)N3CCCc4ccccc43)sc2c1)c1cccc(Cl)c1	.	.	21.4	.	-1.9	.	.
CC(=O)c1cccc(NC(=O)CN2C(=O)c3cccnc3Sc3ccccc32)c1	.	.	-9.6	.	1.0	.	.
Cc1cc(C)nc(/N=C(\N)Nc2cccc(OCc3ccccc3)c2)n1	-27.5	62.7*	-32.2	-2.0	76.6*	-13.5%	19.5%
COc1cc(NC(=O)c2cc(-c3cccc(Cl)c3)on2)c(OC)cc1Cl	.	.	1.4	.	-0.2	.	.
COc1ccccc1C1CCN(c2ccc(CO)cc2[N+](=O)[O-])CC1	-6.3	-11.1	0.3	1.3	2.3	.	.
CC(C)OC(=O)CN1C(=O)S/C(=C/c2ccc(N3CCCCC3)o2)C1=O	15.2	1.8	4.5	1.6	16.7	10.6%	-1.1%
O=C(NNS(=O)(=O)c1ccccc1[N+](=O)[O-])c1cccc(Cl)c1	9.3	-22.9	-19.3	-1.1	50.8*	-4.4%	1.1%
Cc1cc(NC(=O)CCC(=O)N(c2ccc(F)cc2)C(C(=O)NC2CCCC2)c2ccc(C)o2)no1 (stereo unspecified)	-5.3	14.3	17.9	1.0	0.6	.	.
Cc1cc(C)nc(/N=C(\N)Nc2ccc(CC(=O)OC(C)C)cc2)n1	-26.2	58.6*	-8.5	4.0	33.2*	4.0%	?

Source: PubChem BioAssay (National Center for Advancing Translational Sciences (NCATS))
